# Measured values taken from PubChem BioAssay AID623911 (Vanderbilt High Throughput Screening Facility, 2012).
# Hit rate of the full screen: of about 2,100 compounds, about 770 (37%) were called active. The list shows a part of the results. A number with no mark means an inactive call.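 How the source made its calls: active means by-eye trace score of 1 for enhancers or -1 for inhibitors, so actives lie on both sides (some results past the limit were not filed as active); inactive means score 0, or 3 fluorescent, or 4 baseline rise.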
# Biological target: G protein-activated inward rectifier potassium channel 2 (Homo sapiens) + G protein-activated inward rectifier potassium channel 1 (Homo sapiens) (UniProt P48051+P48549)
# Sequence (P48051 whole entry, looked up): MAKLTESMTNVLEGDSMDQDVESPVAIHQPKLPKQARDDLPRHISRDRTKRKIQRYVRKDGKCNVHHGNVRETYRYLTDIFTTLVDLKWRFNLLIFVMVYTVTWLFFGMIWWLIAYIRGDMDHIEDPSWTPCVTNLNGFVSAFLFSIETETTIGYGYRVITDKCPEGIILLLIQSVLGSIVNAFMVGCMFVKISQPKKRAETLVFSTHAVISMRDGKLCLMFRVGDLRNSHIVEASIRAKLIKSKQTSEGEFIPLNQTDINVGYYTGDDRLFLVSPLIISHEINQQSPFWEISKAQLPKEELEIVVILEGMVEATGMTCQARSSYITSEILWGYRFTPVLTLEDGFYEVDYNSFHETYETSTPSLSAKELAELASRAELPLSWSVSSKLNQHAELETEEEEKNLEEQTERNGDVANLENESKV
# Sequence (P48549 whole entry, looked up): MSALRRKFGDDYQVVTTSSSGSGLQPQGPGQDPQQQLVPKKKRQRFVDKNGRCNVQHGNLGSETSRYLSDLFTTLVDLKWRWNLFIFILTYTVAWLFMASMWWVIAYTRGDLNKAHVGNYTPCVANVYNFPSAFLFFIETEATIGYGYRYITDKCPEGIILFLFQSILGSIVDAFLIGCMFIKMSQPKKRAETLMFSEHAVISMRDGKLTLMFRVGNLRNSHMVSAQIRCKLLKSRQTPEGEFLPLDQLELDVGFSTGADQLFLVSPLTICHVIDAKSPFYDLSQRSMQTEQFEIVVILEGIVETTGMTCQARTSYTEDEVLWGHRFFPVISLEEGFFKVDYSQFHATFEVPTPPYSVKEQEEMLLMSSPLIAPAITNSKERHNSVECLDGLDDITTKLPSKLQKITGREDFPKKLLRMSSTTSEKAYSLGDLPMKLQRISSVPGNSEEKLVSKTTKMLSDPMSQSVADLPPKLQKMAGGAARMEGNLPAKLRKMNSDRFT
# Experiment: GIRK1/2 thallium flux modulators, retest, confirmation, cell-based, HEK293 rmGlu8/hGIRK1/2, FluoZin-2 (AID 623911)
# Settings: HEK293 rmGlu8/hGIRK1/2, thallium flux FluoZin-2; actives lie on both sides; glutamate co-added at its EC20 level
row,SMILES,manual score
1,Cc1cc2cc3c(cc2nc1SCC(=O)N1CCN(C(=O)c2ccco2)CC1)OCO3,0
2,C/C(CC(=O)NCC(C)C)=N\NC(=O)COc1cc(C)c(Br)cc1Br,1 (active)
3,CCCCN(C)C1=CC2=CC(=C(C#N)C#N)CCC2CC1 (configuration not stated),3
4,Cc1ccc2cccc(Oc3nnnn3-c3ccccc3)c2n1,-1 (active)
5,O=C(NC1CC1)c1ccc(CSCc2cccc(F)c2)o1,0
6,Cc1ccccc1-n1c(SCc2ccccn2)nc2n[nH]c(C)c2c1=N,0
7,Cc1cccc(C)c1NC(=S)NC(=O)CCc1ccccc1,0
8,O=C(c1ccc(COc2c(F)c(F)c(F)c(F)c2F)o1)N1CCN(Cc2ccc3c(c2)OCO3)CC1,0
9,CC(C)OCCCn1c(=S)[nH]c2cc3c(cc2c1=O)OCO3,1 (active)
10,O=c1c2ccc(Cl)cc2[nH]c(=S)n1CCC1=CCCCC1,0
11,FC(F)(F)c1cnc(NNC(=S)Nc2ccc(Cl)cc2)c(Cl)c1,1 (active)
12,Cc1cc(O)c(C(C[N+](=O)[O-])c2ccc(Cl)cc2Cl)c(=O)o1 (configuration not stated),0
13,CN1C(=O)C2(C(C#N)=C(N)N(c3cc(Cl)cc(Cl)c3)C3=C2C(=O)CCC3)c2ccccc21 (configuration not stated),0
14,Cc1ccccc1C(=O)NC(=S)Nc1ccc(Oc2ccc(Cl)cc2)cc1,0
15,Cc1ccc(OCC(=O)NC(=S)Nc2cccc(C)n2)cc1,0
16,CSc1ccccc1NC(=O)Nc1ccc(Cl)cc1,1 (active)
17,COc1cc(OC)cc(C(=O)NC(=S)N2CCN(c3ccc(C(F)(F)F)cc3[N+](=O)[O-])CC2)c1,1 (active)
18,CCOc1ccc(C(C)=O)cc1N1C(=O)C2C(C1=O)C1C=CC2C12CC2 (configuration not stated),0
19,Cc1ccc(Cl)cc1NC(=S)NCc1cccn1C,1 (active)
20,S=c1[nH]nc(-c2ccccn2)n1/N=C/c1ccc(Br)s1,1 (active)
21,O=C(COC(=O)C1CC2C=CC1C2)Nc1ccc2c(c1)OC(F)(F)O2 (configuration not stated),0
22,CC(=O)Oc1ccc2c(c1)Oc1cc(OC(C)=O)ccc1C21OC(=O)c2ccccc21,3
23,O=C1CS/C(=N\C(=O)N2c3ccccc3Sc3ccccc32)N1,0

row,SMILES,manual score
1,CCOc1cc(N2CCOCC2)c(OCC)cc1NC(=O)COC(=O)CCc1c[nH]c2ccccc12,0
2,CC(Oc1ccc(Cl)cc1)C(=O)NNC(=S)NC(=O)c1ccco1 (configuration not stated),1 (active)
3,COc1ccc(OCC(=O)NC(=S)Nc2ccc(N3CCOCC3)c(Cl)c2)cc1,0
4,COc1ccc(-c2nnc(CSc3nc4ccccc4c(=O)n3C)o2)cc1OC,-1 (active)
5,O=C(Cc1cccs1)Nc1cccnc1,0
6,Cc1ccc2nc(NCc3ccccc3)[nH]c2c1,-1 (active)
7,CCOc1ccc(N2C(=O)c3ccccc3C2O)cc1 (configuration not stated),0
8,CC(C)NC(=O)c1nc2ccccc2s1,0
9,COC(=O)Nc1nc(C)c(C(=O)N(C)C)s1,0
10,N=c1n(CCN2CCCCC2)c2ccccc2n1CC(O)COc1ccccc1 (configuration not stated),-1 (active)
11,CC(C)CC(=O)Nc1ccccc1-c1nnn(CC(=O)N2CCc3ccccc3C2)n1,0
12,Cn1c(-c2sc3ccccc3c2Cl)n[nH]c1=S,0
13,Cc1cc(C(=O)CSc2n[nH]c(N)n2)c(C)n1-c1cc(F)ccc1F,0
14,CCOC(=O)c1c(NC(=S)NC)sc2c1CC(C)(C)SC2,1 (active)
15,COc1ccc(/C=C/C(=O)c2cc(Br)ccc(=O)c2O)cc1,1 (active)
16,N#C/C(=C/C=C/c1ccccc1)C(=O)Nc1ccccc1,0
17,CCCN(CCC)CCCNC(=O)c1cc2c(=O)n(C)c3ccccc3c2n1C,-1 (active)
18,FC(F)(F)c1cccc(NC(=S)NCc2ccccc2)c1,1 (active)
19,CC(=O)C1=C(C)NC(SCc2ccc(C#N)cc2)=C(C#N)C1c1ccco1 (configuration not stated),-1 (active)
20,N#Cc1nc(COc2ccccc2)oc1N1CCN(c2cccc(Cl)c2)CC1,0
21,O=C(NC(=S)Nc1ccc(N2CCOCC2)cc1)c1cccc(Cl)c1,0.5
22,O=C(CCN1C(=O)COc2ccccc21)NCCCN1CCc2ccccc2C1,0
23,Cc1ccc(NC(=O)CN2c3cccc4cccc(c34)S2(=O)=O)cc1S(=O)(=O)N1CCOCC1,1 (active)

row,SMILES,manual score
1,CCOc1ccc(C(=O)NC(=S)N(Cc2ccccc2)Cc2ccccc2)cc1,1 (active)
2,S=C(N/N=C/c1ccc(Cl)cc1)N1CCOCC1,1 (active)
3,COCc1nnc(NC(=O)C(C)C)s1,0
4,COc1ccc(Cn2nnnc2C(c2ccccc2Cl)N2CCN(C3CCCC3)CC2)cc1 (configuration not stated),-1 (active)
5,CCOC(=O)c1c(NC(=S)NCCc2ccccc2)sc2c1CC(C(C)C)OC2 (configuration not stated),0
6,CCn1c(-c2cc3ccccc3cc2O)n[nH]c1=S,0
7,O=[n+]1cc(-c2ccccc2)n([O-])c2c1CCC2,0
8,COC(=O)c1ccc(NC(=O)C23CC4CC(C2)CC(n2cncn2)(C4)C3)cc1,0
9,O=C(NNC(=S)Nc1ccccc1)c1cccc(Br)c1,0
10,Cc1ccc(C(=O)NC(=S)Nc2ccccc2C(F)(F)F)cc1C,0
11,O=C(Cc1ccccc1)Nc1nc(-c2cccs2)cs1,0
12,O=C(NNC(=O)c1sccc1-n1cccc1)c1ccc(Cl)cc1,1 (active)
13,CN(C)C(=O)CSc1cccc2cccnc12,0
14,COc1ccccc1NC(=O)COc1ccc(Br)cc1CO,0
15,Cc1cccc(NC(=S)NC(=O)c2cccs2)n1,1 (active)
16,COc1ccc(S(=O)(=O)N(CC(=O)N2CCN(c3ccccc3)CC2)c2ccccc2)cc1,0
17,Cc1noc(C)c1S(=O)(=O)N1CCC(Cc2ccccc2)CC1,0
18,CCCN(CCC)CC(O)Cn1cc(/C=C/C(=O)c2cccs2)c2ccccc21 (configuration not stated),3
19,CNC(=S)N/N=C(\C)c1ccc(C)c(C)c1,0
20,O=C(/C=C/c1cccs1)NC(=S)NNC(=O)Cc1cccs1,0
21,O=C(NCc1cccs1)c1cccnc1C(=O)O,0
